# PubChem BioAssay (EPA / NIEHS)
# Active and inactive are the calls of the source. How the source made its calls: active means hit-call score of the fitted dose curve at least 0.9, where 1 is the maximum; inactive means score below 0.9.
# Target: X-box-binding protein 1 (Homo sapiens) (UniProt P17861)
# Assay: ATG_Xbp1_CIS: Attagene CIS-FACTORIAL HepG2 Assay for human X-box Binding Protein 1 (XBP1) (AID 2282972)
# Settings: HepG2 XBP1 cis-element reporter, Attagene multiplex; actives raise or lower the signal
# In short: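 HepG2 cells transiently transfected with cis-regulated multiple reporter transcription units; endogenous transcription factor activity measured 24 hours after chemical dosing. Reporter mRNA quantified by RT-PCR, 6-FAM primer extension, HpaI digestion and capillary electrophoresis; bidirectional fitting versus DMSO.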
# Chain of X-box-binding protein 1 (Homo sapiens) (P17861 whole entry, looked up): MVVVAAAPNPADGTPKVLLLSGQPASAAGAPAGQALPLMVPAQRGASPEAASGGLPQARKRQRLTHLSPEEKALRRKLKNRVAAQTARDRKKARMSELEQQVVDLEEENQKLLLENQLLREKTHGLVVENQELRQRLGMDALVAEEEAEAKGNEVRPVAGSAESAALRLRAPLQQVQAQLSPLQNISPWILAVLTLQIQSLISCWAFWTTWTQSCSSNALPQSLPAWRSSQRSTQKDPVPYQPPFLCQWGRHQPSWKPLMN
Structure (SMILES),outcome,AC50
CCCCCCCCOC(C)=O,inactive,–
CCOC(=O)C(=O)OCC,inactive,–
CCCCCCCCCCCCOCCOS(=O)(=O)O,inactive,–
O=[N+]([O-])c1cc(N(CCO)CCO)ccc1NCCO,inactive,–
Cc1ccncc1,inactive,–
CCc1cccc(O)c1,inactive,–
O=S(=O)(O)CCCN1CCOCC1,inactive,–
C=CC(O)CCCCC (centres undefined),–,48.1 µM (active)
CCCOC(=O)CC,inactive,–
CCn1cc(C(=O)O)c(=O)c2ccc(C)nc21,inactive,–
NC(N)=S,inactive,–
CCOc1ccc(NC(C)=O)cc1,inactive,–
S=c1[nH][nH]c(=S)s1,inactive,–
C=CC(=O)OCC(CO)(COC(=O)C=C)COC(=O)C=C,inactive,–
C=C(C)C(N)=O,inactive,–
CCCCOC(=O)C(C)OC(=O)CCC (centres undefined),inactive,–
CCOC(=O)CC(C)C,inactive,–

Structure (SMILES),outcome,AC50
CCCCCCOC(C)=O,inactive,–
COc1ccc2[nH]cc(CCNC(C)=O)c2c1,inactive,–
CC/C=C\CCOC(=O)C(C)C,inactive,–
CCCCCCCCCCCCCCCCCC(=O)OCCCCCCCCCCCCCC(C)C,inactive,–
CCCCCCCCCC(=O)OCC,inactive,–
CCC(C)(C)c1cc(O)c(C(C)(C)CC)cc1O,–,5.91 µM (active)
Cc1cccc(C)c1,inactive,–
CC(=O)c1cccnc1,inactive,–
C[N+](C)(C)CCO,inactive,–
c1ccc2scnc2c1,inactive,–
CC1=CC(O)CC(C)(C)C1 (centres undefined),inactive,–
COC(=O)c1ccc(C(=O)OC)cc1,inactive,–
ClCCOCCOCCCl,inactive,–
O=S1(=O)CC=CC1,inactive,–
CCCCCCCCCCO[C@@H]1O[C@H](CO)[C@@H](O)[C@H](O)[C@H]1O,inactive,–
CCCCCC1CCC(=O)O1 (centres undefined),inactive,–
C=C(C)C(=O)OCCOCCOC(=O)C(=C)C,inactive,–
